Measured values: PubChem BioAssay (EPA / NIEHS)
More than one record can exist for a structure, and the calls need not agree. The source made the active and inactive calls. Rule for the calls: active = hit-call score of the fitted dose curve at least 0.9, where 1 is the maximum; inactive = score below 0.9.

read-out: Pselectin, SELP (gene 6403); experiment: BSK_4H_Pselectin: BioMAP Diversity Plus: 4H Assay for Pselectin Biomarker Activity (AID 2283026); settings: primary human endothelial cells (HUVEC); actives raise or lower the signal
Experimental: BSK_4H is a cell-based, multiplexed-readout assay that uses umbilical vein endothelium, a human vascular primary cell, with measurements taken at 24 hours after chemical dosing in a 96-well plate.BSK_4H_Pselectin is an assay component measured in the BSK_4H assay. It measures P-Selectin antibody related to regulation of gene expression using ELISA technology.Data from the assay component BSK_4H_Pselectin was analyzed into 1 assay endpoint. This assay endpoint, BSK_4H_Pselectin, was analyzed with bidirectional fitting relative to DMSO as the negative control and baseline of activity. Using a type of binding reporter, gain or loss-of-signal activity can be used to understand changes in the signaling as they relate to the gene SELP. Furthermore, this assay endpoint can be referred to as a primary readout, because this assay has produced multiple assay endpoints where this one serves a signaling function. To generalize the intended target to other relatable targets, this assay endpoint is annotated to the cell adhesion molecules intended target family, where the subfamily is selectins.
The levels of cell surface (or secreted, indicated by the prefix "s") biomarker endpoints were measured by ELISA. Overt cytotoxicity to cells in confluent adherent cultures (all systems other than the BT system) was assessed by measuring total protein levels using sulforhodamine B (SRB) staining in parallel cultures at the time of biomarker measurements, indicated as SRB endpoints. For proliferation assays for adherent cell types, individual cell types are cultured at sub-confluence and relative cell numbers quantified by SRB staining at time points optimized for each system (48 h: 3C and CASM3C systems; 72 h: BT and HDF3CGF systems; 96 h: SAg system). SRB was performed by staining cells with 0.1% SRB after fixation with 10% TCA and reading wells at 560 nm.Viability and proliferation of PBMC (T cells) was quantified by Alamar Blue reduction for the SAg and BT systems. For PBMC viability (referred to as PBMC Cytotoxicity within the assay endpoint names), cells were plated (75,000/well in a 96-well plate) and then chemical samples added for 1 h before addition of activators, SEB and TSST-1 (20 ng/mL final concentration each). Cells were incubated for 90 h. Then, Alamar Blue (20 uL/well) (Invitrogen, Cat DAL1100) was added for 6 h, and the plates were read with a fluorescence microplate reader at 546/580 nm (excitation/emission). For PBMC proliferation, cells were plated and activated as above but incubated for only 16 h prior to addition of Alamar Blue. Plates were read after 6 h.

Compound | outcome | AC50
COc1ccccc1N | inactive | –
Cc1ccc(OP(=O)(Oc2ccc(C)cc2C)Oc2ccc(C)cc2C)c(C)c1 | – | 12.9 µM (active)
CCCCOC(=O)COC(=O)c1ccccc1C(=O)OCCCC | inactive | –
OCCN(CCO)CCO | inactive | –
Cc1cc(C)cc(C)c1 | inactive | –
O=C(N[C@H]1CN2CCC1CC2)c1ccc2c(c1)OCCO2 | inactive | –
CCOP(=O)(OCC)OC(=CCl)c1ccc(Cl)cc1Cl | – | 35.3 µM (active)
O=c1oc2ccccc2c(O)c1C(CC(O)c1ccc(-c2ccc(Br)cc2)cc1)c1ccccc1 (stereo not given) | – | 6.34 µM (active)
O=[N+]([O-])c1ccc(Nc2ccccc2)cc1 | inactive | –
C[C@]12CC[C@@H](O)C[C@@H]1CC[C@@H]1[C@@H]2CC[C@]2(C)C(=O)CC[C@@H]12 | inactive | –
CC(C=O)Cc1ccc2c(c1)OCO2 (stereo not given) | inactive | –
CC1(C)[C@H](C(=O)O[C@H](C#N)c2cccc(Oc3ccccc3)c2)[C@@H]1/C=C(\Cl)C(F)(F)F | inactive | –
Cc1cc(Cl)ccc1OC(C)C(=O)O (stereo not given) | inactive | –
CC(C)O.CC(C)O.OCCN(CCO)CCO.OCCN(CCO)CCO.[Ti] | inactive | –
CCC(C)(C#N)N=NC(C)(C#N)CC (stereo not given) | inactive | –
Nc1c(Oc2ccccc2)cc(O)c2c1C(=O)c1ccccc1C2=O | inactive | –
CC(C)=CC1C(C(=O)OCc2cccc(Oc3ccccc3)c2)C1(C)C (stereo not given) | inactive | –
c1ccc2sc(SNC3CCCCC3)nc2c1 | inactive | –
c1ccc(-c2cccc(-c3ccccc3)c2)cc1 | – | 12.4 µM (active)
O=C(Cc1ccccc1)OCCc1ccccc1 | inactive | 2.34 µM (active)

Compound | outcome | AC50
CCOP(=S)(OCC)SCS(=O)(=O)C(C)(C)C | inactive | –
CCOC(=O)CC(=O)CCl | – | 11 µM (active)
Cc1cc(Cl)ccc1N | inactive | –
CCOC(=O)CCN(SN(C)C(=O)Oc1cccc2c1OC(C)(C)C2)C(C)C | – | 23.2 µM (active)
CCCCCCCCCCCCc1cccc(S(=O)(=O)O)c1 | inactive | –
O=C1C=CC(=O)c2ccccc21 | – | 1.62 µM (active)
COCC(=O)N(c1c(C)cccc1C)[C@H](C)C(=O)OC | inactive | –
Oc1c(Cl)cc(Cl)cc1Cl | inactive | –
Cc1ccccc1OP(=O)(Oc1ccccc1C)Oc1ccccc1C | – | 8.88 µM (active)
Cc1c([N+](=O)[O-])c(C)c([N+](=O)[O-])c(C(C)(C)C)c1[N+](=O)[O-] | inactive | –
CCOP(=S)(OCC)OP(=S)(OCC)OCC | – | 31.2 µM (active)
Cc1ccccc1OP(=O)(Oc1ccccc1)Oc1ccccc1 | – | 20 µM (active)
CCOC(=O)C(SP(=S)(OC)OC)c1ccccc1 (stereo not given) | – | 20 µM (active)
Clc1cccc(Cl)c1Cl | inactive | –
CCOP(=O)(OCC)SCCSCC | inactive | –
NC(=O)CCl | inactive | –
CCCCCCCCCCCCN(C)C | inactive | –
CC(C)(COCC1CO1)COCC1CO1 (stereo not given) | inactive | –
CC(C)N(C(=O)CCl)c1ccccc1 | – | 16.8 µM (active)
